Reference: article PMC4336329 (PLoS ONE, 2015)
Among all 310,000 compounds or so, about 14,000 (4.5%) showed an effect of 50% or more. Effects have a minus sign here. This is one part of a sample in which strong results are shown more often than they occur.

target: human ether-à-go-go-related gene (hERG) potassium channel (human, UniProt Q12809); experiment: primary screen, population patch clamp on CHO cells stably expressing hERG; higher = less effect of the substance
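Also: peak tail current of the secondary pulse compared with the same well before compound.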

human ether-à-go-go-related gene (hERG) potassium channel, sequence (Q12809 whole entry, looked up): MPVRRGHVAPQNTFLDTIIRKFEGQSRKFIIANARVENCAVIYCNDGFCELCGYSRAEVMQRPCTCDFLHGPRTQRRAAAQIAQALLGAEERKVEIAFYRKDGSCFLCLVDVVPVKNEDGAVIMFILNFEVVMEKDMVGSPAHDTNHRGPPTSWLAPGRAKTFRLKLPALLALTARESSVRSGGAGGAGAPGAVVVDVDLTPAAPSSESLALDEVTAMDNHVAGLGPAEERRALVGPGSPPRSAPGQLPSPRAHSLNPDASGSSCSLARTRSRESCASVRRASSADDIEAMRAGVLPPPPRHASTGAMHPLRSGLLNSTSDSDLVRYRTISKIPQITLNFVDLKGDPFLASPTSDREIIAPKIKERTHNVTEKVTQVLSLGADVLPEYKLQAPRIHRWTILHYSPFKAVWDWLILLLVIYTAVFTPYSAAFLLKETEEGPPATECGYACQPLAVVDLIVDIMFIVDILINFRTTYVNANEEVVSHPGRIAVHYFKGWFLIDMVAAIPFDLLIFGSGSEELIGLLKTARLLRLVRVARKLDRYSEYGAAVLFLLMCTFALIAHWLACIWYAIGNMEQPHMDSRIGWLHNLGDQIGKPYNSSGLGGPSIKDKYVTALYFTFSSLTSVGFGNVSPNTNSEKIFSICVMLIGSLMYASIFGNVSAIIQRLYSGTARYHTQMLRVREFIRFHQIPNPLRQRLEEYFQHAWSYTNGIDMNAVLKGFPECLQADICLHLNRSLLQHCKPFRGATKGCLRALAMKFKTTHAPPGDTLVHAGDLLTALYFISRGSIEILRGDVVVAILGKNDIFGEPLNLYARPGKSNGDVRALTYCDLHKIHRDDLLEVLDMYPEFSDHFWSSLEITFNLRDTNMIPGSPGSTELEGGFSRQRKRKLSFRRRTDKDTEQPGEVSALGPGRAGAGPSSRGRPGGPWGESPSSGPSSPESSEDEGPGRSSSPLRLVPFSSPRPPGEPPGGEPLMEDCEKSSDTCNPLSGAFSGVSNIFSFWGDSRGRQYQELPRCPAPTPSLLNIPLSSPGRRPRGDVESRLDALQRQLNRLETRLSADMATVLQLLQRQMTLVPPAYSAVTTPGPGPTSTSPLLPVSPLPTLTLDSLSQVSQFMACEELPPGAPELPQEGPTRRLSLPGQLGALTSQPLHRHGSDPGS

Structure (SMILES)	hERG current change (%, negative = inhibition) at 10uM [%]
CCC1=NN(C(=O)c2ccccc2Br)C(O)(c2ccc(Br)cc2)C1 (stereo not drawn)	25.2
Cc1nc(COc2ccc(C(=O)NCc3ccccc3CN3CCCCC3)cc2)cs1	-52.5
Cc1ccccc1CN(c1ccc(C(=O)NCc2ccccn2)cc1)S(C)(=O)=O	-35.4
O=C(CCCCCn1c(=O)[nH]c2ccccc2c1=O)NCCCN1CCN(c2ccccc2F)CC1	-79.2
O=C(COc1ccc(Cl)cc1)N1CCN(C/C=C/c2ccccc2)CC1	-70.7
CC1(C)CC(N2CCN(C(c3ccccc3)c3ccccc3)CC2)=CC(=[N+]2CCCCC2)C1.[I-]	-72.1
COc1ccc(-c2nn(-c3ccccc3C)cc2CNCc2cccnc2)cc1F	-38.3
Cc1cccc(NC(=O)c2ccc(S(=O)(=O)N3CCCCC3)cc2)n1	-6.69
Cl.Oc1cccc(C(O)CNCc2ccc(-c3ccccc3)cc2)c1 (stereo not drawn)	-66
Cc1ccc(NC(=O)c2cc(S(=O)(=O)N3CCOCC3)cs2)cc1	-8.31
CC(C)c1nc2cc(Cl)ccc2n(Cc2ccccc2)c1=O	24.6
CC(C)C(=O)N(Nc1nc2ccccc2s1)C(=O)C(C)C	-0.224
COc1ccc(C(=O)N2CCN(CCNC(=O)C(=O)Nc3ccc(F)cc3)CC2)cc1	-69.6
O=C(OCc1c(F)cccc1Cl)c1cc([N+](=O)[O-])ccc1N1CCOCC1	3.43
Cc1cccc(-c2noc(-c3ccc(F)cc3)n2)c1	15.1
O=C(NC(=S)NCCc1ccccc1)c1ccco1	10.2
OCCNc1nc(OCC(F)(F)F)nc(N2CCN(C34CC5CC(CC(C5)C3)C4)CC2)n1	-37.9
Cn1c(=O)[nH]c(=O)c2c1nc(SCCN1CCOCC1)n2Cc1ccccc1	-54.4
O=C(c1ccc(OC2CCN(C/C=C/c3ccc(F)cc3)CC2)cc1)N1CCCC1	-75.5
CN1CCN(CCCC(=O)c2ccc(C3CCCC3)cc2)CC1.Cl.O	-50
CCOC(=O)c1nnn(CC(=O)Nc2cccc(Cl)c2C)c1C(=O)OCC	4.51

Structure (SMILES)	hERG current change (%, negative = inhibition) at 10uM [%]
N#Cc1ccc2c(c1)nnn2-c1ccccc1	1.85
COc1cccc(NC(=O)CN2CCN(CC(=O)Nc3ccc(F)cc3)CC2)c1	-80.3
COc1ccccc1C(=O)N(CCN(C)C)c1nc2cc(C)cc(C)c2s1.Cl	-82
Cc1ccc(SCC(=O)Nc2ccc(N3CCOCC3)cc2)c(C)c1	10.5
O=C(OCCN1C(=O)c2ccccc2C1=O)C1CCN(S(=O)(=O)c2cccs2)CC1	-31.9
CCOC(=O)N1CCN(C(=O)c2cn(C)c3ccc(S(=O)(=O)N(C)C4CCCCC4)cc3c2=O)CC1	-29.4
CC(=O)Nc1ccc(S(=O)(=O)N2CCN=C2C)cc1	5.24
COc1ccc(-c2cc3nc(C)c(CCC(=O)NC(C)CCc4ccco4)c(C)n3n2)c(OC)c1 (stereo not drawn)	-62
Cc1[nH]n(-c2ccc([N+](=O)[O-])cc2)c(=O)c1C=NCCc1c[nH]c2ccccc12	13.2
Cc1ccc(-c2nn3c(C)nnc3s2)cc1NC(=O)c1ccco1	-11.7
CCOC(=O)CSc1nc(-c2ccc3c(c2)OCO3)ccc1C#N	7.3
C#Cc1ccc([C@H]2C=C(C(=O)N3CCN(Cc4ccccc4)CC3)O[C@@H](OCc3ccc(CO)cc3)C2)cc1	-13.3
O=C(c1ccc(Cl)c(S(=O)(=O)N2CCOCC2)c1)N1CCN(c2ccccc2F)CC1	-15.1
CCCCCCc1ccc(N2C[C@H](CCCCC)[C@@H](CC(=O)NCc3ccccc3)C2=O)cc1	-1.8
CCN1CCN(c2ccc(N3CCN(C(=O)c4ccc(Br)o4)CC3)nn2)CC1	-71.5
Cc1cccc(CCNC(=O)CN(C)S(=O)(=O)c2cnc[nH]2)c1	4.07
CCC(C)NCCC(=O)Nc1ccc(Cl)c(S(=O)(=O)Nc2ccc(Cl)cc2)c1 (stereo not drawn)	-53.6
COc1ccc(NC(=O)c2ccc(-c3ccc(-c4noc(C)n4)cc3C)cc2)cc1N1CCN(C)CC1.Cl	-76
COc1cc2cc(CN(CCO)S(=O)(=O)c3ccccc3Cl)c(=O)[nH]c2cc1OC	0.98
CCCCn1c(N)c(N(CC(C)C)C(=O)C2CC(=O)N(CCc3ccccc3)C2)c(=O)[nH]c1=O (stereo not drawn)	7.09
Cc1ccc2oc(=O)cc(CN3CCCCC3)c2c1	15.9

Structure (SMILES)	hERG current change (%, negative = inhibition) at 10uM [%]
O=c1[nH]c([N+](=O)[O-])nn1C(c1ccccc1)c1ccccc1	-13.7
O=c1c2cc(NC(=S)NC3CC3)ccc2nc2n1CCCCC2	0.786
CCN1CCCC1CNC(=O)CN1C(=O)COc2ccc(C)cc21 (stereo not drawn)	-12.4
Cc1ccccc1NC(=O)c1ccc2ccccc2c1	-8.12
O=C(C1CCN(c2ncnc3c2nc2n3CCCCC2)CC1)N1CCCCC1	16
Cc1cc(C)n2c(-c3ccccc3Cl)nnc2n1	-14.8
Cc1sc(NC(=O)c2ccco2)c(C(c2cccnc2)N2CCCC2)c1C (stereo not drawn)	-8.45
CN(CC(=O)Nc1ccc(N2CCOCC2)cc1)CC(=O)Nc1ccc(N2CCOCC2)cc1	6.39
COc1ccc(C(=O)C2CCCN(Cc3cccn3-c3ccc(Cl)cn3)C2)c(OC)c1 (stereo not drawn)	-76
COc1ccc(-c2nnc(SCCC(=O)O)n2C)cc1OC	-6.37
COc1ccc(N2CCN(C(C)C(=O)Nc3nnc(C)s3)CC2)cc1.Cl (stereo not drawn)	-1.41
COc1ccccc1NC(=O)CSc1nnc(Cn2c(=O)sc3ccccc32)n1C	-44
COc1ccc(-c2cc(=O)oc3c(C)c(OC(C)C(=O)Nc4ccc(CN5CCOCC5)cc4)ccc23)cc1 (stereo not drawn)	-5.78
CCOC(=O)c1ccc2nc(NC(NC(C)=O)(C(=O)OC)C(F)(F)F)sc2c1 (stereo not drawn)	13.6
Brc1ccc(Nc2c3c(nc4ncnn24)CCC3)cc1	-21.4
O=C(c1ccco1)N1N=C(c2ccc3nccnc3c2)CC1c1ccccc1 (stereo not drawn)	-22.3
CN(C)CCCN(C(=O)c1ccc(S(=O)(=O)N2CCc3ccccc32)cc1)c1nc2ccc(F)cc2s1.Cl	-13.7
Br.CC(C)(C)C(=O)Cn1c(NCCCO)nc2ccccc21	-7.81
Cc1cc(C)c2[nH]c(=O)c(CN(CC3CCCO3)C(=S)NCc3ccco3)cc2c1 (stereo not drawn)	-4.81
CCc1ccc(-c2nc(CS(=O)CC(=O)NC3CCCCCC3)c(C)o2)cc1 (stereo not drawn)	-7.44
Cc1ccc(C(=O)N/C(=C/c2ccco2)C(=O)N2CCOCC2)cc1	-12.7

Structure (SMILES)	hERG current change (%, negative = inhibition) at 10uM [%]
Cn1cc(CN2CCCC(CO)C2)c(-c2ccc(Oc3ccccc3)cc2)n1 (stereo not drawn)	-26.2
CCc1nn(CC(=O)N2CCN(c3cc(C)ccc3C)CC2)c(=O)c2cc3occc3n12	13
O=C(CCSc1ccc(Cl)cc1)N1CCN(c2ccc(O)cc2)CC1	-23.8
Cc1ccc2c(c1)C1CN(C)CCC1N2C(=O)COc1ccc(N(C)C(=O)C(C)(C)C)cc1 (stereo not drawn)	-9.48
O=C(CCN1C(=O)S/C(=C\c2ccccc2)C1=O)NCCCn1ccnc1	-38.4
CCC(CC)C(=O)NCCc1ccc(OC)cc1	17.8
O=C(NCc1ccc2c(c1)OCO2)c1ccc2c(=O)n(C3CCCC3)c(=O)[nH]c2c1	4.61
Cc1ccsc1C(=O)C1CCCN(Cc2ccn[nH]2)C1 (stereo not drawn)	6.96
CCCCN(C(=O)CNC(=O)c1ccco1)C(C(=O)NC1CCCC1)c1ccc(OC)cc1 (stereo not drawn)	-20.1
COC(C(=O)Nc1ccc(S(=O)(=O)Nc2ccc(C)c(C)c2)cc1)c1ccccc1 (stereo not drawn)	15.3
CCSc1nnc2n1C(C)(C)Cc1ccccc1-2	0.0135
CCCn1cc(C(=O)OCC)c(=O)c2cc(F)c(F)cc21	2.11
Cn1cc(S(=O)(=O)N2CCCC2)cc1C(=O)N1CCN(c2ccccc2)CC1	-35.8
CCC/C(=N\NC(=O)Cc1csc(N2CCOCC2)n1)c1ccccc1	-13.5
CCN(CC(O)COc1ccc(OCC(O)CN(CC)C2CCCCC2)cc1)C1CCCCC1 (stereo not drawn)	22.2
CN(C)CC(=O)c1c(N)n(Cc2ccccc2)c(=O)n(C)c1=O	-7.58
Nc1nnc(SCCCC(=O)c2ccc(Br)cc2)s1	26.5
CCCn1ncc2c(Nc3ccc(C)c(C)c3)ncnc21	-25.2
COc1cccc(CC2(CO)CCCN(C(=O)c3cc[n+]([O-])cc3)C2)c1 (stereo not drawn)	10.4
COc1ccc(N(C(=O)CNC(=O)c2ccco2)C(C(=O)NC2CCCC2)c2ccncc2)cc1 (stereo not drawn)	13.1
O=C(NCCc1ccccc1)/C(=C\c1ccc([N+](=O)[O-])cc1)NC(=O)c1ccccc1	-14.6
